The list is not random: actives were taken first. Their share in the collection is about 32%.
CYP2C19 act – human CYP2C19 activators, primary screen, biochemical, luminescence. Cytochrome P450 2C19 (Homo sapiens), P33261. 96,000 tested, under 10 active. recombinant CYP2C19, luciferin-H EGE luminescence; hits give high values; 0 = fully inhibited enzyme, 1 = untreated enzyme. activation factor at 5 µM. AID 1025, 2008;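 active means activation factor of at least 2 at 5 µM in the primary screen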;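 further: 0 = wells with 2.5 mM tranylcypromine and 1 = vehicle-only wells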
Target sequence (P33261 whole entry, looked up): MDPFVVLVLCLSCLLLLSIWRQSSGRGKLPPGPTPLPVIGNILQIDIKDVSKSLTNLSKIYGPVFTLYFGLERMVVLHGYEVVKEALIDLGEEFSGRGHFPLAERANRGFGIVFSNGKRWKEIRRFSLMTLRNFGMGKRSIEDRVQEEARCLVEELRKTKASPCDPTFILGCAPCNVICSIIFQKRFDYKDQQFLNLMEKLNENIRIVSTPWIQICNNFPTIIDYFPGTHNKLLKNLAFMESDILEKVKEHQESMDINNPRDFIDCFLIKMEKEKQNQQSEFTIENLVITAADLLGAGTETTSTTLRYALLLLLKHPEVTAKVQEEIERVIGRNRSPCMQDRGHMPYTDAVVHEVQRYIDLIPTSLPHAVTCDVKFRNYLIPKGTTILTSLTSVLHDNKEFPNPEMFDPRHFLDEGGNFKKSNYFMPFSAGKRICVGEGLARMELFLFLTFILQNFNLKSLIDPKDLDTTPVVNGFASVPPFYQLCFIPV
PostGolgi yeast – phenotypic screen on post-Golgi transport, primary screen. post-Golgi transport phenotypic cell assay. AID 739, 2007. inhibition, % at 10 µM. actives 0.9% (n = 98,000);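 further: yeast cells grown in 1536-well plates; yeast grown about 18 h at 30C before absorbance read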
CYP2C19 inhib – blockers of cytochrome P450 2C19 activity – biochemical, luminescence, ADME assay, primary screen; P33261; CYP2C19 Supersomes, luciferin-H EGE luminescence, 30 min; inhibition, % at 5 µM; actives 21% (n = 96,000); AID 778, 2007;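 active means CYP2C19 inhibition above a set limit at 5 µM in the primary screen, cut at about 50% in these data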;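 further: plate controls were negative control wells for no effect and 2.5 mM tranylcypromine positive control for full effect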
CYP2C9 inhib – blockers of cytochrome P450 2C9 activity – biochemical, luminescence, ADME assay, primary screen. P11712. CYP2C9 Supersomes, luciferin-H conversion. inhibition, % at 5 µM. actives 20% (n = 96,000). AID 777, 2007;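 active means blocking of liver enzyme CYP2C9 beyond about 50% at 5 µM, limit read from the data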
CYP2C9 activ – human CYP2C9 activators, primary screen, biochemical, luminescence; activation factor at 5 µM; actives 1.4% (n = 96,000); recombinant CYP2C9, luciferin-H conversion; hits give high values; factor 1 = untreated enzyme, 0 = blocked;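 active means activation factor of 2 or more for CYP2C9 at a 5 µM dose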;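 further: 0 = sulfaphenazole-blocked wells and 1 = vehicle-only wells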
PostGolgi ctrl – growth inhibition of yeast control strain, primary screen, counter-screen for post-Golgi transport modulator project; efflux-deficient yeast background strain, growth absorbance A615, 16 h; inhibition, % at 10 µM; actives 5% (n = 98,000)
An asterisk follows results filed as active; . = not tested or not shown. Unless noted, no stated cut-off is given here; in the data, active means inhibition above about 30%; inactive means the rest.

SMILES	CYP2C19 act	PostGolgi yeast	CYP2C19 inhib	CYP2C9 inhib	CYP2C9 activ	PostGolgi ctrl
Cc1cc(C)nc(Sc2ccc(/C=C(\C#N)C(=O)Nc3ccccc3)o2)n1	0.7	-9	31	42	0.6	-6
FC(F)(F)c1cccc(Cn2nnnc2-c2cccc(C(F)(F)F)c2)c1	0.1	2	92*	54*	0.5	13
CCOC(=O)C1Cn2c(nc3c(c2=O)C2(CCCC2)Cc2ccccc2-3)S1 (configuration not stated)	0.4	-3	62*	38	0.6	38*
CCNc1nc(NC(C)C)nc(N(C#N)CCOc2ccc(Cl)cc2Cl)n1	0.2	10	77*	12	0.9	39*
CCCS(=O)(=O)c1c(S(=O)(=O)CCC)c2c3ccccc3ccn2c1C(N)=O	1	1	2	0	1	4
CC(=O)NC(=O)NC1CSCC1OC(C)=O (configuration not stated)	1.2	-2	-18	-25	1.2	-2
O=C1CC(=O)CC(c2ccccc2Cl)C1	.	5	.	.	.	1
O=C(NCC(c1cccnc1)N1CCOCC1)C1CCCCC1 (configuration not stated)	.	8	.	.	.	2
S=c1[nH]ncn1/N=C/c1ccc(N2CCOCC2)cc1	0.8	-1	24	4	1	4
COc1cc(-c2nc(S(=O)(=O)c3ccccc3)c(N3CCOCC3)o2)cc(OC)c1OC	0.5	28	55*	89*	0.1	2
O=C(N/N=C/c1ccc([N+](=O)[O-])o1)c1cc(-c2cccc(Br)c2)nc2ccccc12	0.9	103*	9	56*	0.4	36*
CCc1ccc2[nH]c(=O)c(CN(Cc3ccc(OC)cc3)Cc3nnnn3CCOC)cc2c1	0.5	3	55*	57*	0.4	-1
OCCN(CCO)Cc1ccc(Br)cc1	0.8	12	19	0	1	0
O=C(Nc1nc(-c2ccccc2)cs1)c1cccnc1	0.3	19	67*	37	0.6	3
O=C(CNC(=O)c1cccs1)NC1=NCCS1	0.9	6	11	-3	1	-2
Cc1ccc(S(=O)(=O)N(Cc2ccccc2)c2ccccc2C(=O)NCc2ccco2)cc1	0.5	-1	48	99*	0	26
Cc1ccc(CNc2ncc(-c3ccc4c(c3)OCO4)n2C)cc1	0.3	-13	69*	74*	0.3	12
O=C(c1ccc(Br)o1)N1CCN=C1SCc1cccnc1	0.1	-3	89*	64*	0.4	0
CS(=O)(=O)Nc1ccc(S(=O)(=O)NCCc2ccccc2)cc1	0.9	1	14	12	0.9	1
CCOC(=O)c1ccc(NC(=O)CSc2n[nH]c(-c3ccncc3)n2)cc1	0.5	2	48	96*	0	6
O=C(c1scc2c1CCCC2)N1CCCCC1	0.9	-5	8	-23	1.2	2
CCOc1ccc(OCC)c(S(=O)(=O)NCc2ccccn2)c1	0.6	2	43	14	0.9	4
NCCOc1ccccc1-c1ccccc1	0.4	-10	57*	66*	0.3	6
Cc1cc(N2CCC(C)CC2)c(F)cc1[N+](=O)[O-]	0.7	18	31	12	0.9	-6
O=C(COc1cccc(OC(F)F)c1)Nc1ccc(SC(F)F)cc1	0.2	-12	81*	-5	1.1	31*
CCOc1cc(CNc2ccccc2)cc(Br)c1OCc1ccc(F)cc1	0.7	8	33	51*	0.5	10
COc1ccc(NC(=O)c2ccccc2NC(=O)COc2ccccc2)cc1	1.2	-4	-18	52*	0.5	4
O=C(OCc1ccc(Cl)cc1Cl)c1cccnc1Cl	0.3	5	74*	-1	1	5

Compound activity from PubChem.
